Laboratory results published in PubChem BioAssay (Tox21).
“And” between values parts separate entries of the source, which are not always exact repeats. Identical values can stand only once. Records with an inconclusive call do not appear. The source made the active and inactive calls. Calls come from the whole dose curve; as a rule, active = well fitted cell-killing curve with a large enough effect in the repeat runs; inconclusive = weak or mixed curves, or effect the other way; inactive = flat fitted curve, though single readings scatter.

Experiment: qHTS assay to identify small molecule agonists of the sonic hedgehog signaling (Shh) pathway - cell viability counter screen (AID 1259366); note: nearly all actives have a fitted effect of over 50% in size
Conditions: NIH/3T3 Gli1-Luc viability, CellTiter-Fluor, 24 h; series mostly up to 92.4 µM; viability change, negative = cytotoxic: at the top concentration
Excerpt: National Center for Advancing Translational Sciences [NCATS]
NIH Chemical Genomics Center [NCGC]
U.S. Environmental Protection Agency [EPA]
National Institutes of Environmental Health Sciences [NIEHS]
National Toxicology Program [NTP]
U.S. Food and Drug Administration [FDA]
The sonic hedgehog (Shh) pathway is essential for normal embryonic development. Dysregulation of the Shh pathway can cause severe developmental defects in organs. Therefore chemicals that interfere with the pathway are potential developmental toxicants. A cell line designated 3T3Gli1-Luc (DMB/OARSA/CFSAN/FDA, Laurel, MD), a NIH/3T3 derived clone containing stably integrated Gli1-Luc reporter is used to detect chemical interference of the Shh pathway, by changes in the expression of the firefly Luc gene under the control of the Gli1 transcriptional response element. This cell line was used to screen Tox21 libraries for identifying and prioritizing the potential developmental toxicants that interfere Shh pathway. The cytotoxicity of the compounds was tested in parallel by measuring the cell viability using CellTiter-Fluor assay system (Promega, Madison, WI) in the same wells.
Tox21 Assay Protocol Summary:
3T3 Gli1-Luc cells were dispensed at 2,000 per well in 5uL of culture medium into white solid bottom 1536-well plates (Greiner Bio-One, Monroe, NC) using a Multidrop Combi (Thermo Scientific, Waltham, MA) dispenser. The assay plates were incubated at 37 C and 5% CO2 for 4hr, and then 23nL of compounds dissolved in DMSO and positive control were transferred using a Pintool station (Wako, San Diego, CA). The assay plates were incubated at 37C and 5% CO2 for 24hr. For viability read, after 23hr of compound treatment, 1uL of CellTiter-Fluor reagent (Promega Corporation, Madison, WI) was added to each well of the assay plates using Flying Reagent Dispenser (FRD, Aurora Discovery, San Diego, CA) and incubated the assay plates at 37C for 1hr. The fluorescence signal was quantified using a ViewLux plate reader (Perkin Elmer, Shelton, CT).
% is set by controls: 0 for no effect and ±100 for the full control effect; potency is the fitted concentration of half-maximal effect.

Structure (SMILES) | viability change, negative = cytotoxic | Potency
CN1C(=O)c2ccc([N+](=O)[O-])cc2C1=O | -0.533% (inactive) | 
CCOC(=O)C(C)C(C)=O (stereo not given) | -2.05% (inactive) | 
CCCCN(CCO)CCCC | -13.3% (inactive) | 
CCn1c2ccccc2c2cc(N)ccc21 |  | inactive
O=C(O)c1cn(-c2ccc(F)cc2)c2cc(N3CCNCC3)c(F)cc2c1=O |  | inactive
CC(C)(C)NCC(O)c1cc(O)cc(O)c1 (stereo not given) | -5.07% [at 42.5 µM] (inactive) | 
CCN1CCCC1CNC(=O)c1cc(S(=O)(=O)CC)c(N)cc1OC (stereo not given) | 1.11% [at 42.5 µM] (inactive) | 
O=C1CC2(CCCC2)CC(=O)N1CCCCN1CCN(c2ncccn2)CC1 |  | inactive
CCCCCCCCCCCCCCCCCl | 0.0419% [at 19 µM] (inactive) | 
COc1ccc(Cc2cnc(N)nc2N)cc1OC | 2.51% [at 42.5 µM] (inactive) | 
Cc1ccc(S(=O)(=O)Oc2ccc(N=Nc3ccc(-c4ccc(N=Nc5c(O)ccc6cc(S(=O)(=O)O)cc(S(=O)(=O)O)c56)c(C)c4)cc3C)cc2)cc1 |  | 24.4 µM (active) and 15.9 µM (active)
Oc1c(Cl)cc(Cl)cc1Sc1cc(Cl)cc(Cl)c1O |  | inactive
c1cnc2cc3c(cc2n1)C1CNCC3C1 | -0.714% [at 42.5 µM] (inactive) | 
OCCOCCN1CCN(C(c2ccccc2)c2ccc(Cl)cc2)CC1 (stereo not given) |  | 26.9 µM (active)
Nc1nc(=S)c2[nH]cnc2[nH]1 |  | inactive
O=C1NCC2(CCN(CCc3ccccc3)CC2)O1 | 2.19% [at 42.5 µM] (inactive) | 
c1cc(C(c2ccc(OCC3CO3)cc2)C(c2ccc(OCC3CO3)cc2)c2ccc(OCC3CO3)cc2)ccc1OCC1CO1 (stereo not given) |  | inactive
CC1=CC(=O)c2ccccc2C1=O |  | 13.7 µM (active) and 13.3 µM (active)
NC(N)=Nc1nc(CSCC/C(N)=N/S(N)(=O)=O)cs1 | -12.1% [at 42.5 µM] (inactive) | 
c1ccc2n[nH]nc2c1 |  | inactive

Structure (SMILES) | viability change, negative = cytotoxic | Potency
CCCCCCCCCCCCc1ccccc1O |  | 60.3 µM (active) and 61.1 µM (active)
c1ccc2c(c1)CCCC2C1=NCCN1 (stereo not given) | 7.32% [at 42.5 µM] (inactive) | 
CCCOC(=O)c1cc(O)c(O)c(O)c1 |  | 43.1 µM (active)
CN(C)c1ccc(C(=C2C=CC(=[N+](C)C)C=C2)c2ccccc2)cc1 |  | 4.73 µM (active) [middle of 4 runs]
CCOc1ccccc1C(N)=O |  | inactive
CC(=O)CC(C)=O | 10.5% (inactive) | 
CCC(C)(C)C(=O)O[C@H]1C[C@@H](C)C=C2C=C[C@H](C)[C@H](CC[C@@H]3C[C@@H](O)CC(=O)O3)[C@H]21 |  | inactive
CC(=O)O[C@]1(C(C)=O)CC[C@H]2[C@@H]3C[C@H](C)C4=CC(=O)CC[C@]4(C)[C@H]3CC[C@@]21C |  | inactive
O=c1n(CC2CO2)c(=O)n(CC2CO2)c(=O)n1CC1CO1 (stereo not given) |  | 61.1 µM (active)
CCCN[C@H]1CCc2nc(N)sc2C1 |  | inactive
CNC1(C)C2CCC(C2)C1(C)C (stereo not given) | -3.26% [at 42.5 µM] (inactive) | 
O=C(O)CP(=O)(O)O | -1.96% [at 42.5 µM] (inactive) | 
C/C=C/c1ccc(OCC)c(O)c1 |  | inactive
CN(C)c1ccc2nc3ccc(=[N+](C)C)cc-3sc2c1 |  | 26.2 µM (active) and 43.3 µM (active) and 29.8 µM (active)
C=C(C)C(=O)O |  | inactive
CC(C)C(=O)c1c(C(C)C)nn2ccccc12 | 16.8% [at 42.5 µM] (inactive) | 
CC(C)(c1ccccc1)c1ccc(Nc2ccc(C(C)(C)c3ccccc3)cc2)cc1 |  | inactive
O=C(O)c1cccc(C(=O)O)c1 |  | inactive
CCCCCCCCCCCCCC[P+](CCCC)(CCCC)CCCC |  | 27.1 µM (active)
O=Nc1ccc(Nc2ccccc2)cc1 |  | 24.5 µM (active) and 24.3 µM (active)
